High-throughput results as filed in PubChem.
D2 ag-1: agonists of human D2 dopamine receptor (beta-arrestin) | P14416 | DiscoveRx PathHunter D2 beta-arrestin, luminescence, 90 min; 100% = 57 uM dopamine signal | activation, % (no concentration beside the values) | 360,000 compounds, 0.084% hits | AID 624465; in the data active = activation above about 40%; inconclusive = between about 15% and that limit
Target sequence (P14416 whole entry, looked up): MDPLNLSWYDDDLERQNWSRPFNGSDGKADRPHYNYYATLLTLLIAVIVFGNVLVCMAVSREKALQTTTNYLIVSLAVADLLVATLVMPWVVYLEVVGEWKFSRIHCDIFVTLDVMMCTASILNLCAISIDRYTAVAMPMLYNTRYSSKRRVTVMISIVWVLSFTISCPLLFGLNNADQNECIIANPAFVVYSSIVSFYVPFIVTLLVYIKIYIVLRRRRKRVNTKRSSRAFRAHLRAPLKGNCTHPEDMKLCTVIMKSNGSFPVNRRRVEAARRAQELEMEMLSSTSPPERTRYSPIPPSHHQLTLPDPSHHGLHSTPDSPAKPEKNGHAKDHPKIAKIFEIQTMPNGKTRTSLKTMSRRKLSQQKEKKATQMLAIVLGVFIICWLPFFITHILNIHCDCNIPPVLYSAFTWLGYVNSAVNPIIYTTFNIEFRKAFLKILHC
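DiscoveRx PathHunter D2 beta-arrestin cells (2,100/well) attached overnight, then compound-stimulated 90 min at 37 C in HBSS/10 mM HEPES/0.1% Tween-20 buffer; beta-galactosidase complementation read by luminescence after 1 h at ambient temperature. Dopamine 57 uM final (EC100) as control.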
D2 ag-2: activates the human D2 dopamine receptor; P14416; HEK293 T-REx D2 cells, calcium flux agonist mode; activation, % at 2 µM; 340,000 compounds, 0.53% hits; AID 485358;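 active = activation over 3 SD above normal in the single-dose calcium agonist read, cut at about 30% in these data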; also: 0% is about no effect
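Tetracycline-induced HEK293 Trex cells with D2 receptor force-coupled to calcium signaling, plated overnight at 30 C and loaded with no-wash calcium dye. Calcium flux read kinetically for 180 s after compound addition; responses flag agonists.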
D2 PAM-1: human D2 receptor positive allosteric modulation; DiscoveRx D2 beta-arrestin cells, luminescence, 90 min; 100% = 57 uM dopamine signal; potentiation, % (no concentration beside the values); 360,000 compounds, 0.23% hits; in the data active = potentiation above about 50%; inconclusive = mostly about 30% to 49%
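D2 cells co-treated with compound plus 50 nM dopamine (EC20) for 90 min at 37 deg C to detect potentiation. Beta-arrestin recruitment was read as enzyme-fragment luminescence after 1 h at ambient temperature. Full response was set by 57 uM dopamine.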
D2 antagonist: antagonists of human D2 dopamine receptor | AID 485344 | 340,000 compounds, 2% hits | inhibition, % at 10 µM | HEK293 TREx D2 cells, calcium flux, dopamine EC80 | P14416; in the data active = inhibition above about 30%; inactive = below that, where a call was filed; also: 0% is about no effect
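Tetracycline-induced HEK293 T-REx cells expressing D2 force-coupled to calcium signalling were dye-loaded, exposed to compound for 180 s, then challenged with an EC80 of dopamine; calcium flux was followed kinetically for a further 180 s.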
D2 PAM-2: positive allosteric modulators of human D2 dopamine receptor | P14416 | HEK293 T-REx D2, calcium flux, EC20 dopamine potentiation | potentiation, % at 10 µM | 340,000 compounds, 0.34% hits | AID 485347;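 active = potentiation over 3 SD above the plate norm, cut at about 30% in these data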; also: 0% is about no effect
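Calcium flux readout, no-wash dye, 1 read/s. Inducible HEK293 Trex D2 line, overnight 30 C. Compound alone 180 s (agonist flags), then EC20 dopamine, another 180 s to score potentiation.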
Active calls of the source: *; ? = inconclusive; · = no result given; ! = a repeat was not active. This is a sample that favours compounds with a hit; in the whole collection about 2.4% have one here.

SMILES	D2 ag-1	D2 ag-2	D2 PAM-1	D2 antagonist	D2 PAM-2
CCCCOC(=O)c1ccc(-n2nnc3c(sc4nc(C)cc(C)c43)c2=O)cc1	·	0	·	·	1
O=S1(=O)CCOCCCN1Cc1ccccc1	0	0	-12	9	8
COc1ccc(C(=O)O/N=C(\N)c2ccccc2)cc1OC	10	1	?	-6	5
CC(C)CC(C(=O)Nc1ccc2c(c1)OCCO2)N1C(=O)c2ccccc2C1=O (stereo not drawn)	7	-2	-7	57*	-6
O=C(Nc1ncccn1)c1cc([N+](=O)[O-])cc([N+](=O)[O-])c1	5	1	54*	-8	-3
CCn1cc(C(=O)NCCCN(C)c2ccccc2)c(=O)c2cc(S(=O)(=O)N(C)C)ccc21	-2	43*	-1	29	54*
CN(C)CCN(C(=O)c1ccc(S(=O)(=O)N2CCc3ccccc32)cc1)c1nc2ccc(F)cc2s1	-6	-1	-22	69*	-18
CCOC(=O)C1=CCN(S(=O)(=O)c2ccccc2C)C1c1ccc(Cl)cc1 (stereo not drawn)	-5	·	-8	·	·
Cc1ccccc1OCC(=O)Nc1nnc(S(=O)(=O)N2CCCCCC2)s1	·	-1	·	·	13
O=C(c1ccc(S(=O)(=O)NCc2ccco2)cc1)N1CCN(Cc2ccc3c(c2)OCO3)CC1	-5	2	-18	20	5
Cc1cc[n+](-c2[nH]c(=O)sc2/C=N/NC([S-])=Nc2ccccc2)cc1	-2	0	-14	-12	0
CN1CCN(C(c2ccccn2)c2cc(Cl)c3cccnc3c2O)CC1 (stereo not drawn)	-2	1	-27	-4	24
O=C(CSCc1ccccc1Cl)NN=C1CCCCCC1	1	0	14	38*	4
C=CCN1C(=O)N/C(=C/c2ccc(C)o2)C1=O	-11	39*	-21	-3	-15
CCc1ccc(OCC2c3cc(OC)c(OC)cc3CCN2C(=O)COc2ccccc2)cc1 (stereo not drawn)	·	0	·	·	-11
COc1ccccc1C(=O)NCCC(=O)NC(C)c1ccc(-n2ccnc2)cc1 (stereo not drawn)	-3	0	-15	33*	-2
CCN(CC)S(=O)(=O)c1cccc(NC(=O)COC(=O)C2=COCCO2)c1	0	0	-10	30*	-4
Cc1cc(=O)oc2cc(OCCSCCN3CCCC3)ccc12	-6	-1	-10	3	-11
Cc1cc2n(n1)CCCN2C(=O)Nc1ccc(C)c(Cl)c1	·	-1	·	·	-7
O=C(CNC(=O)c1ccccc1Cl)NC1CCN(Cc2ccccc2)CC1	-1	0	-5	-1	20
O=C(CSc1ccccc1)OCC(=O)N1CCN(C(=O)c2ccco2)CC1	3	1	-5	-9	-1
Cc1oc(-c2ccccc2F)nc1CS(=O)(=O)CC(=O)NCCCN1CC(C)CC(C)C1 (stereo not drawn)	-7	-1	-31	48*	-4
CC(C)OCc1cc(CN2CCN(c3cccc(C(F)(F)F)c3)CC2)c(O)c2ncccc12	·	-1	·	·	8
Cc1ccc(C(=O)NCC(=O)Nc2ccc(Cl)cc2)s1	-3	·	-17	·	·
CC1CCN(CC(=O)NC2CCCCC2)CC1	1	34*	-3	16	-13
SMILES	D2 ag-1	D2 ag-2	D2 PAM-1	D2 antagonist	D2 PAM-2
CCOc1cc(/C=N/NC(N)=O)cc(Br)c1OCC(=O)Nc1ccccc1C	-2	0	53*	-24	9
S=C1Cc2ccccc2C(c2ccc(Cl)cc2)N1 (stereo not drawn)	1	-1	-4	33*	-4
COc1ccc(C(CCN2CCCC(C)C2)c2c(OC)cc(OC)c3c2OC(=O)CC3c2cc(OC)c(OC)c(OC)c2)cc1 (stereo not drawn)	2	0	-23	52*	-27
Cc1cc(C)c(Cn2c3ccccc3c3cnn(CC(=O)N4CCCCCC4)c(=O)c32)c(C)c1	·	-1	·	·	5
CC1(C(=O)NS(=O)(=O)c2ccc(C#N)cc2)CCN1C(=O)Cc1cc(F)ccc1F (stereo not drawn)	4	·	-1	·	·
Cc1oc(-c2ccc(Cl)cc2)cc1C(=O)NC1CCN(Cc2ccccc2)CC1	-3	1	-18	58*	-16
Cc1ccc(-n2c(SCC(N)=O)nc3c([nH]c4ccccc43)c2=O)cc1	-5	0	-8	-3	32*!
Cc1cc2nc(N)sc2cc1C	0	-1	-8	34*	9
CS(=O)(=O)N(CCc1ccccc1)CC(=O)N1CCN(Cc2ccc3c(c2)OCO3)CC1	-3	-2	-10	44*	8
Cc1ccc(OCCCn2c(-c3ccc(Cl)cc3)nc3ccccc3c2=O)c(C)c1	·	2	·	·	-8
Cc1noc(-c2ccc(Cl)cc2)c1C(=O)O/N=C(\N)c1ccc(C(C)(C)C)cc1	47*	·	151*	·	·
COc1cccc(NC(=O)C2CCCN2C(=O)Nc2ccccc2)c1 (stereo not drawn)	-5	-1	-14	33*	4
O=C(CC1CCCCC1)Nc1ccc(-c2ccc3nncn3n2)cc1	-2	0	-2	11	43*
Oc1cccc(CN2CCCCC2)c1	-3	1	-7	56*	-13
COc1cc(OC)c(N(C)C(=O)Nc2cn(CC(C)C)c(=O)c3ccccc23)cc1Cl	·	-1	·	·	5
O=C(c1ccc(Cl)cc1)c1coc2ccc(O)cc12	-3	0	-3	35*	0
COc1ccc(NC(=O)Cn2ncc3c([nH]c4ccccc43)c2=O)cc1Cl	·	1	·	·	6
CCN(CC)S(=O)(=O)c1ccc(Cl)c(C(=O)NC2CCN(Cc3ccccc3)CC2)c1	-1	0	-34	26	-20
CC1CN(C(=O)c2cc3ccccc3cc2O)CC(C)O1 (stereo not drawn)	3	·	6	·	·
COc1cccc(NC(=O)C2CCCN2C(=O)Nc2cccc(F)c2)c1 (stereo not drawn)	-2	0	3	2	-2
CCOc1ccc(N2CC(C(=O)Nc3ccccc3F)CC2=O)cc1 (stereo not drawn)	-3	-1	-6	34*	-3
CCC(=O)Nc1nnc(/C=C/c2ccc(OC)cc2)s1	6	0	1	35*	11
CCn1cc([N+](=O)[O-])c(C(=O)Nc2ccc3c(c2)OCCO3)n1	4	1	10	69*	-13
Cc1cccnc1NC(=O)CCc1nnc2ccc(N3CCC4(CC3)OCCO4)nn12	2	0	-5	0	-12
Fc1cccc(Cc2noc(CN3CCC(c4ccncc4)CC3)n2)c1	8	0	-7	53*	0
CN(CC(=O)Nc1cc(S(=O)(=O)N2CCCC2)ccc1Cl)Cc1ccc2c(c1)OCO2	-2	-1	-8	32*	-16
Cc1cc(C)n(C(C)CC(=O)NCc2ccc(Cl)cc2)n1 (stereo not drawn)	·	0	·	·	-12
